# Measurements from paper PMC5540273 (PLoS ONE, 2017).
# Key:
# Settings in all cases: concentration: 1 μM, replicates: in singlicate; n = 1
# CDK2 = test system: CDK2
# CDK3 = test system: CDK3
# CDK4-cyclinD1 = test system: CDK4-cyclinD1
# CDK4-cyclinD3 = test system: CDK4-cyclinD3
# CDK4 = test system: CDK4
# CDK5 = test system: CDK5
# CDK7 = test system: CDK7
# CDK8 = test system: CDK8
# CDK9 = test system: CDK9
# CDKL1 = test system: CDKL1
# CDKL2 = test system: CDKL2
# CDKL3 = test system: CDKL3
# CDKL5 = test system: CDKL5
# CHEK1 = test system: CHEK1
# CHEK2 = test system: CHEK2
# CIT = test system: CIT
# CLK1 = test system: CLK1
# CLK2 = test system: CLK2
# CLK3 = test system: CLK3
# CLK4 = test system: CLK4
# 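Note: KINOMEscan kinase panel screen.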
SMILES,%Inh (CDK2),%Inh (CDK3),%Inh (CDK4-cyclinD1),%Inh (CDK4-cyclinD3),%Inh (CDK4),%Inh (CDK5),%Inh (CDK7),%Inh (CDK8),%Inh (CDK9),%Inh (CDKL1),%Inh (CDKL2),%Inh (CDKL3),%Inh (CDKL5),%Inh (CHEK1),%Inh (CHEK2),%Inh (CIT),%Inh (CLK1),%Inh (CLK2),%Inh (CLK3),%Inh (CLK4)
Clc1ccc(-c2cc(-c3c[nH]nc3-c3ccccn3)ccn2)cc1 [GW681251],22%,42%,7%,0%,0%,0%,0%,11%,0%,15%,11%,22%,0%,0%,0%,4%,13%,0%,4%,20%
FC(F)(F)c1ccc(-c2cc(-c3c[nH]nc3-c3ccccn3)ccn2)cc1 [GW599550],2%,20%,11%,0%,35%,0%,0%,32%,0%,2%,21%,0%,0%,0%,16%,37%,8%,4%,5%,29%
CS(=O)(=O)CCNCc1ccc(-c2ccc3ncnc(Nc4ccc(OCc5ccccc5)c(Cl)c4)c3c2)o1.Cl [GW574783],5%,10%,21%,0%,0%,0%,0%,43%,0%,0%,11%,0%,0%,6%,0%,23%,0%,0%,0%,21%
CSc1nn2c(=O)cc(N3CCOCC3)nc2n1Cc1cccc(Cl)c1Cl [GSK2347225],0%,6%,0%,0%,16%,9%,0%,0%,4%,0%,27%,0%,8%,15%,0%,35%,40%,0%,100%,12%
COc1cc2ncnc(Nc3ccc(OCc4ccccc4Br)c(Cl)c3)c2cc1OC.Cl [GI261590],0%,8%,13%,6%,8%,18%,0%,0%,9%,20%,26%,2%,0%,0%,47%,29%,28%,0%,0%,17%
Cc1ccc(NC(=O)c2cccc(C#N)c2)cc1-c1ccc(C(=O)Nc2ccncc2)cc1 [GSK1398463],0%,7%,0%,9%,0%,0%,0%,0%,0%,15%,40%,0%,11%,19%,0%,47%,29%,0%,23%,24%
Cl.O=S(=O)(c1cccc(F)c1)c1ccc(Nc2ncnc3cc(Br)sc23)cc1Cl [GSK306886],6%,44%,0%,7%,17%,0%,0%,0%,6%,19%,19%,0%,0%,0%,0%,23%,23%,0%,0%,0%
CN1CCC(n2cnc(-c3ccc(F)cc3)c2-c2ccnc(NC3CCNCC3)n2)CC1 [SB-229482],0%,0%,33%,11%,44%,4%,30%,11%,0%,0%,22%,3%,0%,0%,39%,2%,0%,0%,4%,9%
Cl.Cl.c1ccc(-c2cc3ccncc3cc2OC2CCNCC2)cc1 [GSK1122999],0%,10%,0%,0%,11%,0%,0%,15%,2%,10%,10%,0%,7%,3%,0%,55%,64%,32%,4%,71%
Cn1cc(-c2ccc3c(c2)CCN3C(=O)Cc2cccc(C(F)(F)F)c2)c2c(N)ncnc21 [GSK2606414],0%,0%,0%,0%,6%,0%,0%,34%,0%,0%,15%,0%,0%,19%,0%,11%,22%,0%,0%,19%
